From the supplement of paper PMC10338343
± gives the standard deviation.

Tested on: MILI (PIWIL2) piRISC loaded with L1MC piRNA (26 nt)
Assay: pre-steady-state target cleavage rate (min^-1); guide: L1MC piRNA 5'p-UAACUAAAUACUAUGCAAGCUGUAGG; MIWI and MILI are mouse PIWI proteins and EfPiwi is from a freshwater sponge; tags in brackets are library labels; higher = faster piRNA-guided slicing of the target
How it was run: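 Cleave-'n-Seq: 1 nM active affinity-purified piRISC with one synthetic guide and 0.1 nM transcribed, DNA-blocked target RNA library were mixed, with or without 500 nM GTSF1 partner protein, in HEPES–potassium acetate buffer at 33 °C for 0–8 or 0–960 min. Uncleaved targets were sequenced and normalised to depth and to weakly complementary targets, three trials were pooled, and k3 was capped at 0.0001 min^-1. The pre-steady-state cleavage rate was fitted […].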

[1] = auxiliary factor: 500 nM mouse GTSF1
[2] = auxiliary factor: none (no GTSF1)

| Sequence | pre-steady-state target cleavage rate [1] | pre-steady-state target cleavage rate [2] |
| --- | --- | --- |
| UCCUGGAUGAGCUUCCUUAGUAUUUAGUUA | 0.132 ± 0.019 | 0.00577 ± 0.0024 |
| UCCUGGAUGAGGUUGCAAAGUAUUUAGUUA | 0.0323 ± 0.0068 | 0.00826 ± 0.0022 |
| UCCUGGAUCAGCAUGCAUAGUAAUUAGUUA | 0.181 ± 0.025 | 0.00637 ± 0.0027 |
| UCCUGGAUCAGCUUCGUUAGUAUUUAGUUA | 0.0434 ± 0.0096 | 0.00279 ± 0.0024 |
| UCCUGGUACAGCUUGCAUAGAAAUUAGUUA | 0.0374 ± 0.011 | 0.00311 ± 0.0031 |
| UCCUGGAUCAGCUUGCCUAGUAUUUAGUUA | 0.234 ± 0.015 | 0.00686 ± 0.0022 |
| UCCUGCUACUCCUUGCAUAGUAUUUAGUAA | 0.188 ± 0.023 | 0.00412 ± 0.002 |
| UCCUGGUACAGCUUCCAAAGUAUUUAGUUA | 0.138 ± 0.028 | 0.00693 ± 0.0027 |
| UCCUGGUACAGCUAGCAUACUAUUUAGUUA | 0.126 ± 0.026 | 0.00435 ± 0.0028 |
| UCCUGGAUCAGCUUGCAUUGUAUAUAGUUA | 0.183 ± 0.018 | 0.00663 ± 0.0022 |
| UCCUGGAUCAGCUUGCUUAGUAUUUUGUUA | 0.16 ± 0.015 | 0.00583 ± 0.0022 |
| UCCUGGAUGUCGUUGCAUAGUAUUUCAGUUA | 0.0621 ± 0.017 | 0.00397 ± 0.0033 |
| UCCUGGUAGAGCUUGCAUUGUAUUUAGUUA | 0.18 ± 0.015 | 0.00645 ± 0.0026 |
| UCCUGGAUCUCGUUGCAUAGUAUUUAGUAA | 0.114 ± 0.018 | 0.003 ± 0.0027 |
| UCCUGGUACAGGUUGCAUAGUAUUUACAAA | 0.0239 ± 0.011 | 0.00315 ± 0.003 |
| UCCUGGAUGUCCUUCAUAGUAUUUAGUUA | 0.0147 ± 0.004 | 0.00296 ± 0.0021 |
| UCCUGGAUGUCGAUGCAUAGUAAUUAGUUA | 0.0524 ± 0.011 | 0.00499 ± 0.0021 |
| UCCUGCUACAGGAAGCAUAGUAUUUAGUUA | 0.282 ± 0.014 | 0.00969 ± 0.0027 |
| UCCUGGAUGUCCUUGCAUAGUAUUUAGUGA | 0.0966 ± 0.018 | 0.00382 ± 0.0024 |
| UCCUGGAACAGCUUGCUAGUAUUUAGUUA | 0.0161 ± 0.0069 | 0.00397 ± 0.0027 |
| UCCUGGAUCAGCUUGCAUAGUGAUUUAGUUA | 0.0194 ± 0.0067 | 0.00404 ± 0.0022 |
| UCCUGGAUGAGCUUGCUUAGUAUUUACUUA | 0.124 ± 0.031 | 0.00394 ± 0.0031 |
| UCCUGGAUGAGCUUGCAUAGUGAUUUAGUUA | 0.00836 ± 0.0043 | 0.00434 ± 0.0027 |
| UCCUGCUACAGGUUGCAUAGUAUUUAGAUA | 0.114 ± 0.033 | 0.00283 ± 0.0027 |
| UCCUGCUACAGCUUGCAUUGAAUUUAGUUA | 0.0223 ± 0.0052 | 0.00353 ± 0.0025 |
| UCCUGGAUCAGGAUGCAUAGUAUUUAGUAA | 0.128 ± 0.012 | 0.00364 ± 0.002 |
| UCCUGGAUGUCGAACGAGAGUAUUUAGUUA | < 0.0001 | < 0.0001 |

| Sequence | pre-steady-state target cleavage rate [1] | pre-steady-state target cleavage rate [2] |
| --- | --- | --- |
| UCCUGGAUGAGCUAGCUUAGUAUUUAGUUA | 0.13 ± 0.012 | 0.00773 ± 0.0023 |
| UCCUGGAUGUCGAUGCAUAGUGAUUUAGUUA | 0.00445 ± 0.0044 | 0.00429 ± 0.0023 |
| UCCUGGUACAGCUCGCAUAGUAUUUAGUUA | 0.262 ± 0.023 | 0.0138 ± 0.0045 |
| UCCUCCUACAGCUUGCAUUGAAUUUAGUUA | 0.0267 ± 0.008 | 0.00236 ± 0.0021 |
| UCCUGGAUGUGCUUGGAUAGUAUUAAGUUA | 0.0647 ± 0.018 | 0.00591 ± 0.0023 |
| UCCUGGUACGAGCUUGCAUAGUAUUUAGUUA | 0.247 ± 0.045 | 0.0102 ± 0.0039 |
| UCCUCCUACAGCUUGCAUCGUAUUUAGUUA | 0.129 ± 0.013 | 0.00682 ± 0.0021 |
| UCCUGGAUGUCGUUGCAUAGUAUUUAGUGA | 0.193 ± 0.034 | 0.00426 ± 0.0027 |
| UCCUGGAACAGCUUGCAUAGUUAUUUAGUUA | 0.0126 ± 0.0059 | 0.00339 ± 0.0029 |
| UCCUGGAUGUGGAAGCAUAGUAUUUAGUAA | 0.0306 ± 0.0062 | 0.00424 ± 0.0024 |
| UCCUGGAUGUGCUUGCAAAGUAUUUAGUAA | 0.033 ± 0.0074 | 0.00287 ± 0.0025 |
| UCCUGGUACAGCUUGGUUAGUAUUUAGUAA | 0.159 ± 0.038 | 0.01 ± 0.0031 |
| UCCUGGAUGUGCUUGCAUAGUAUUUAAUUA | 0.0357 ± 0.011 | 0.00315 ± 0.003 |
| UCCUGGAUGAGCUUGCAUAGUAUCUUAGUUA | 0.148 ± 0.017 | 0.00732 ± 0.0024 |
| UCCUGGUACAGCUUGCAUAGUAAAAAGUUA | 0.104 ± 0.024 | 0.00471 ± 0.003 |
| UCCUGGAUGUCCUUGCUUAGUAUAUAGUUA | 0.0347 ± 0.0085 | 0.0039 ± 0.0023 |
| UCCUGGAUGUCGUUGCUUAGUAUUUAGUAA | 0.0495 ± 0.02 | 0.00388 ± 0.0022 |
| UCCUGGAUGUGCUUGCUUAGUAUUUAGUUA | 0.094 ± 0.013 | 0.0114 ± 0.0031 |
| UCCUGGAUGUCGAUGCACAGUAUUUAGUUA | 0.0311 ± 0.0057 | 0.00443 ± 0.0024 |
| UCCUGGAUGUCGAUGCAUAGUAUUUUAGUUA | 0.0747 ± 0.0088 | 0.00647 ± 0.0026 |
| UCCUGGAUGUGCUAGCAUUGUAUUUAGUUA | 0.0146 ± 0.0031 | 0.00365 ± 0.0026 |
| UCCUGGAUGUCCUUGCAUAGUAUUUAGUUG [g2:g19:cont:t1G] | 0.0765 ± 0.0096 | 0.00821 ± 0.002 |
| UCCUGGAUGUCGAUGCAUAGUAUUUAGUUU [g2:g17:cont:t1U] | 0.09 ± 0.011 | 0.00618 ± 0.0021 |
| UCCUGGAUGUGCUUGAAUAGUAUUUAGUUA | 0.127 ± 0.013 | 0.00936 ± 0.0025 |
| UCCUGGAUGUGCUUGAUAGUAUUUAGUUA | 0.00721 ± 0.0036 | 0.00463 ± 0.002 |
| UCCUGGAUGAGCUUGCAUAGGUAUUUAGUUA | 0.00411 ± 0.0031 | 0.00493 ± 0.0023 |
| UCCUGGAUGAGCAUGCAUAGUAUUUACUUA | 0.122 ± 0.029 | 0.00352 ± 0.0028 |
